# In PubChem BioAssay AID449739 (Vanderbilt High Throughput Screening Facility, 2010):
# Among all 100,000 compounds or so, about 4,200 (4.2%) were called active.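 The calls were made as follows: active = single-dose well whose peak fluorescence ratio is a statistical outlier from its plate by either plate-standardised score or position-corrected B-score; inactive = the rest.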 The entries come from a sample that favours actives as a whole.
# Target: Voltage-dependent T-type calcium channel subunit alpha-1H (Homo sapiens) (UniProt O95180)
# Assay: Cav3.2 calcium influx blockers – cell-based, Fluo-4 calcium fluorescence, FDSS, MLSMR library, primary screen (AID 449739)
# Conditions: Cav3.2-expressing cells, at 10 µM, stronger effect = lower value
# Sequence of Voltage-dependent T-type calcium channel subunit alpha-1H (Homo sapiens) (O95180 whole entry, looked up): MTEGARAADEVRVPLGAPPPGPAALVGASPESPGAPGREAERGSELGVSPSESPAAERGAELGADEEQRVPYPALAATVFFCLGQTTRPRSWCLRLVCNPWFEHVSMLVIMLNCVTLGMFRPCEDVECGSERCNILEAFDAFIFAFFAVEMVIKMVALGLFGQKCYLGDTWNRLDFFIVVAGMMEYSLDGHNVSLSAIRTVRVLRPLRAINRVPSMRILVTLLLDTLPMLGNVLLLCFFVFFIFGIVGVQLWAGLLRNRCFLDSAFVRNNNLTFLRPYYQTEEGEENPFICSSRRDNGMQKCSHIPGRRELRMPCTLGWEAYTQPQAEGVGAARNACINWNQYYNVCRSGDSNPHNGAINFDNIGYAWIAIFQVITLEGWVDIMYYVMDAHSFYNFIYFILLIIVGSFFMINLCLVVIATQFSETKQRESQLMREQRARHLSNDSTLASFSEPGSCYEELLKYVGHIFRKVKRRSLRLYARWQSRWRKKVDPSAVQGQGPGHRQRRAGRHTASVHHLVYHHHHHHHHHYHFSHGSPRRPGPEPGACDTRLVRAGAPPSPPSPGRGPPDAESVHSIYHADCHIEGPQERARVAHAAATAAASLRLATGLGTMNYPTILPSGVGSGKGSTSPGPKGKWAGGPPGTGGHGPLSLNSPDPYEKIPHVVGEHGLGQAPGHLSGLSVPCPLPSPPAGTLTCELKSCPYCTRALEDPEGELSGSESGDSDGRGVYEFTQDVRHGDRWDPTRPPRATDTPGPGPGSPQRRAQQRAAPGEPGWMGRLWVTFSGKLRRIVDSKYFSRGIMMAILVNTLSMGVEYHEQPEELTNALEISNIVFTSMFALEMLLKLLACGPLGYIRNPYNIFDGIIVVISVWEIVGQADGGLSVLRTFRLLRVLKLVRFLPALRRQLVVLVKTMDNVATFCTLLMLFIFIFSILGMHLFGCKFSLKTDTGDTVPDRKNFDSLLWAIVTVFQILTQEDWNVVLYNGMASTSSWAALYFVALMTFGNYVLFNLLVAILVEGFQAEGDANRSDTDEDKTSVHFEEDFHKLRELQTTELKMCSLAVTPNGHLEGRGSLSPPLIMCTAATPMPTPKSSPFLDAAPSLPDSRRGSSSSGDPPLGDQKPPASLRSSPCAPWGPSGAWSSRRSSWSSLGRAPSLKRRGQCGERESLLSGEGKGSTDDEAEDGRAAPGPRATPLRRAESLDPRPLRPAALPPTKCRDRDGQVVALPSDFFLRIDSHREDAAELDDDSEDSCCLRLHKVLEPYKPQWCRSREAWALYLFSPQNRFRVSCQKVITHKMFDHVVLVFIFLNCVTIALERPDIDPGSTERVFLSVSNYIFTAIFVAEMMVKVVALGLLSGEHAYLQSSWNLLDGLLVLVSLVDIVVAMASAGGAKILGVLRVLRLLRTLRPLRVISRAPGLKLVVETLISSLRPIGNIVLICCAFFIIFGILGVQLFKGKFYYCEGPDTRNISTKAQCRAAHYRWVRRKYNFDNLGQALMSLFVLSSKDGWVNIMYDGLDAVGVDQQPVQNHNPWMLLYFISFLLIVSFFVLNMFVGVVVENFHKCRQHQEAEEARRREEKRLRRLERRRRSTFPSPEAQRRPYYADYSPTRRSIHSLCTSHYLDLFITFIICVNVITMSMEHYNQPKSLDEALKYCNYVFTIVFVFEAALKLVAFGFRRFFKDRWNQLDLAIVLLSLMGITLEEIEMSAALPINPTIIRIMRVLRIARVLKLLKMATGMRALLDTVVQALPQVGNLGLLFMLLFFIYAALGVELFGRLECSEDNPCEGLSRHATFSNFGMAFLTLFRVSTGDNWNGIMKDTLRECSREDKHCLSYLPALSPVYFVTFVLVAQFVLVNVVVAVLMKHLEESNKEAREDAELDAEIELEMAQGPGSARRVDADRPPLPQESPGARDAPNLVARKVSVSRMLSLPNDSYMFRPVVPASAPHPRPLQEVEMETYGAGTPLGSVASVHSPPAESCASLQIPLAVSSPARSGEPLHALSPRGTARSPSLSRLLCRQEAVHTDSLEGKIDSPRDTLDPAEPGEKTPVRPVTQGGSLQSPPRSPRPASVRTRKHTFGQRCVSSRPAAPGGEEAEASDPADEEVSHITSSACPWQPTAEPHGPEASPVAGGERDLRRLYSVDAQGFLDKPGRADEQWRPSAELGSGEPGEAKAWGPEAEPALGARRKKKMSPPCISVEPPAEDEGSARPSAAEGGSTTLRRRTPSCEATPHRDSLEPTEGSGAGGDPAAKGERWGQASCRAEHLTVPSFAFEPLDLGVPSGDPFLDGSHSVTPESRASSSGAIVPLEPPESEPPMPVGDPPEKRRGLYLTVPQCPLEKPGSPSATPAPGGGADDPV
row,SMILES,B-score
1,Cc1ccc(C(=O)NCCNS(=O)(=O)c2ccccc2)cc1,0.965 (inactive)
2,C[C@@H](C(=O)N1CCNCC1)n1cc(CCC(=O)O)nn1,0.81 (inactive)
3,O=C(COc1ccc(Cl)cc1)NCCC1=CCCCC1,-2.12 (inactive)
4,Cn1c(=N)n(CC(O)c2ccccc2)c2ccccc21 (stereo unspecified),0.141 (inactive)
5,CCCCn1c(CCCNC(=O)CC)nc2ccccc21,1.14 (inactive)
6,COC(=O)c1ccc(NC(=O)CSc2nnc(Cc3cccn3C)n2-c2ccc(F)cc2)cc1,-9.38 (active)
7,COC(=O)C1=C(Nc2ccc(C)cc2)C=C(C)C(C(=O)OC)C1c1ccc(F)cc1 (stereo unspecified),-5.1 (active)
8,COc1ccccc1C1/C(=C(/O)c2ccc(OC(C)C)cc2)C(=O)C(=O)N1c1cc(C)on1 (stereo unspecified),-0.532 (inactive)
9,Cc1ccc(-c2csc(NC(=O)c3cccs3)n2)cc1,-1.5 (inactive)
10,CC1CCN(c2nc3c(c(=O)[nH]c(=O)n3C)n2CCCc2ccccc2)CC1,-5.1 (active)
11,Cc1cnc(NC(=O)CSc2nnc(-c3ccc(Cl)cc3Cl)n2N)s1,-4.55 (active)
12,COc1ccccc1-c1nnc(SCC(=O)N2CC(C)CC(C)C2)o1 (stereo unspecified),0.0644 (inactive)
13,CCO[C@H]1OC(C(=O)NCc2ccccc2)=C[C@@H](c2coc3ccccc3c2=O)[C@@H]1CCCO,0.119 (inactive)
14,CCCCc1nnc(NC(=O)CSc2nc(C)cc(=O)[nH]2)s1,-0.0258 (inactive)
15,COC(=O)CCCC1=CC2=C(c3ccccc3)C(=O)C(C)(OC(=O)C3CCCC3)C(=O)C2=CN1c1ccc(OC)cc1 (stereo unspecified),0.00545 (inactive)
16,O=C(CN1C(=O)NC2(CCCC2)C1=O)Nc1ccc(F)c(F)c1F,0.274 (inactive)
17,CCN(CC)c1ccc(NC(=O)c2ccc(Cl)nc2)cc1,-0.986 (inactive)
18,Cc1cccc(C(=O)Nc2ccc(C(=O)/C=C/c3cccs3)cc2)c1,-1.78 (inactive)
19,CC(NC(=O)c1cc(-c2ccccc2)on1)c1ccccc1 (stereo unspecified),0.962 (inactive)
20,CS(=O)(=O)N(CC(=O)N1CCN(c2ccc(F)cc2)CC1)C1CCCCC1,1.32 (inactive)
21,CC1=CC(C)(C)N(C(=O)CSc2nccn2C)c2cc(C)ccc21,-0.49 (inactive)

row,SMILES,B-score
1,O=C(NCC1CCCO1)/C(=C\c1ccco1)NC(=O)c1ccccc1 (stereo unspecified),0.14 (inactive)
2,Cc1ccc(C(=O)NC2CCN(C(=O)N3CCOCC3)CC2)cc1,1.24 (inactive)
3,Cc1cccc(C)c1NC(=O)CSc1nnc(-c2ccccc2)n1Cc1ccc2c(c1)OCO2,-6.18 (active)
4,Cc1cc(C(=O)NCCCc2ccccc2)no1,0.538 (inactive)
5,COc1cccc(/C=N/NC(=O)c2cccc([N+](=O)[O-])c2)c1OS(=O)(=O)c1ccc(C)cc1,-6.01 (active)
6,CC(=O)NC(Cc1c[nH]c2ccccc12)C(=O)O (stereo unspecified),1.52 (inactive)
7,Cc1nnc(NC(=O)CSc2nc(C3CCCCC3)nc3ccccc23)s1,-0.12 (inactive)
8,COC(=O)c1cn(CC(=O)NCc2cccs2)c2ccccc12,-0.599 (inactive)
9,CCOc1ccc(NC(=O)CC2NCCNC2=O)cc1 (stereo unspecified),0.0128 (inactive)
10,COc1cccc(NC(=O)CN(C)S(=O)(=O)c2ccc(C)cc2)c1,0.446 (inactive)
11,O=C(NCCc1ccccc1)c1ccc(OCCOc2ccccc2)cc1,-0.578 (inactive)
12,O=C(Nc1ccc(N2CCN(C(=O)c3ccccc3)CC2)c(Cl)c1)c1cccnc1,1.44 (inactive)
13,C=C(C)Cn1c(C)cc(C)c(S(=O)(=O)c2ccccc2C)c1=O,-4.84 (active)
14,CCCc1[nH]nc2c1C(c1c(C)nn(-c3ccccc3)c1Cl)C(C#N)=C(N)O2 (stereo unspecified),-4.44 (active)
15,CCCCOC(=O)Cn1c(=N)n(CCN(CC)CC)c2ccccc21,0.824 (inactive)
16,CCOc1ccc(C(=O)Nc2cc(OC)ccc2OC)cc1,-0.483 (inactive)
17,COCCN1C(=O)N[C@@H](CCc2ccccc2)[C@H](C(C)=O)[C@H]1C,0.713 (inactive)
18,Nn1c(SCC(=O)NC(=O)NC2CCCC2)nnc1-c1ccccc1F,0.0138 (inactive)
19,CCOc1cc(/C=C2/N=C(c3ccc(C(C)(C)C)cc3)OC2=O)cc(Cl)c1OS(C)(=O)=O,-1.04 (inactive)
20,CC(C)C[C@H](NC(=O)Nc1cccc(C(F)(F)F)c1)C(=O)O,0.25 (inactive)
